Measured values published in the supplement of paper PMC6555819.

How the values were obtained:
Test in all cases: PBM binding z-score (relative to random genomic background probes); higher = stronger binding; sequences stand for … in GC…GCGATTGACAGCGTAGAATGAAGG
[1] = test system: FXR:RXRa (NR concentration 270 nM, RXRa partner concentration 90 nM)
How it was run: (§1)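 Custom Agilent 4×180K protein-binding microarrays carried double-stranded probes, each with a 34-nt variable region. These regions held direct-repeat seeds, single-nucleotide variants, half-site ablations and random human genomic background sequences. Ligand-free nuclear receptor dimers were incubated on the arrays for 1 h, antibodies against each partner (one per run) detected binding, and scanned fluorescence was regression-normalized. Binding z-scores take the random background probes as reference.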

[2] = test system: LXRa:RXRa (NR concentration 270 nM, RXRa partner concentration 90 nM)
How it was run: as §1

[3] = test system: LXRa homodimer (NR concentration 270 nM)
How it was run: as §1

[4] = test system: LXRb:RXRa (NR concentration 270 nM, RXRa partner concentration 90 nM)
How it was run: as §1

[5] = test system: LXRb homodimer (NR concentration 270 nM)
How it was run: as §1

[6] = test system: PPARa:RXRa (NR concentration 270 nM, RXRa partner concentration 90 nM)
How it was run: as §1

[7] = test system: PPARg:RXRa (NR concentration 180 nM, RXRa partner concentration 90 nM)
How it was run: as §1

[8] = test system: PPARg:RXRa 270nM:90nM, anti-RXR (NR concentration 270 nM, RXRa partner concentration 90 nM)
How it was run: as §1

[9] = test system: PPARg:RXRa 30nM:10nM, anti-RXR (NR concentration 30 nM, RXRa partner concentration 10 nM)
How it was run: as §1

[10] = test system: PPARg:RXRa 90nM:30nM, anti-RXR (NR concentration 90 nM, RXRa partner concentration 30 nM)
How it was run: as §1

[11] = test system: PPARg:RXRa DBDmut IVT, anti-RXR (DBD mutation: RXRa K156A/R161A, NR concentration 270 nM, RXRa partner concentration 90 nM)
How it was run: as §1

[12] = test system: PPARg:RXRa IVT, anti-PPARg (NR concentration 270 nM, RXRa partner concentration 90 nM)
How it was run: as §1

[13] = test system: PPARg DBDmut:RXRa IVT, anti-PPARg (DBD mutation: PPARg1 K132A/R137A, NR concentration 270 nM, RXRa partner concentration 90 nM)
How it was run: as §1

[14] = test system: PPARg DBDmut IVT, anti-PPARg (DBD mutation: PPARg1 K132A/R137A, NR concentration 270 nM)
How it was run: as §1

[15] = test system: PPARg homodimer (NR concentration 180 nM)
How it was run: as §1

[16] = test system: PXR:RXRa (NR concentration 270 nM, RXRa partner concentration 90 nM)
How it was run: as §1

[17] = test system: PXR homodimer (NR concentration 270 nM)
How it was run: as §1

[18] = test system: RARa:RXR (NR concentration 270 nM, RXRa partner concentration 90 nM)
How it was run: as §1

[19] = test system: RARa homodimer (NR concentration 270 nM)
How it was run: as §1

[20] = test system: RARb:RXRa (NR concentration 270 nM, RXRa partner concentration 90 nM)
How it was run: as §1

| Sequence | PBM binding z-score [1] | PBM binding z-score [2] | PBM binding z-score [3] | PBM binding z-score [4] | PBM binding z-score [5] | PBM binding z-score [6] | PBM binding z-score [7] | PBM binding z-score [8] | PBM binding z-score [9] | PBM binding z-score [10] | PBM binding z-score [11] | PBM binding z-score [12] | PBM binding z-score [13] | PBM binding z-score [14] | PBM binding z-score [15] | PBM binding z-score [16] | PBM binding z-score [17] | PBM binding z-score [18] | PBM binding z-score [19] | PBM binding z-score [20] |
| --- | --- | --- | --- | --- | --- | --- | --- | --- | --- | --- | --- | --- | --- | --- | --- | --- | --- | --- | --- | --- |
| CCTACGGGGCCAAAAAGGTCATTGATGCCGATAA | 3.94 | 4.35 | 2.76 | 4.36 | 0.0213 | 4.67 | 1.63 | 2.97 | 0.7 | 1.77 | 0.493 | 1.52 | -1.13 | -0.859 | 2.87 | 5.34 | 9.18 | 5.07 | 0.847 | 4.26 |
| TGTCAAAGTTCATAGGTAACGTAAGTATCCACAC | 6.65 | 5.95 | 4.17 | 4.02 | 1.38 | 5.13 | 7.92 | 7.41 | 4.42 | 6.63 | 0.217 | 4.39 | 1.15 | 2.16 | 1.89 | 5.05 | 3.32 | 4.15 | 0.391 | 4.9 |
| TGAATGAGGTTATAAGATCATGGAACGTTGCAAA | 1.6 | 1.52 | -0.175 | 1.37 | 0.0257 | 3.04 | 1.65 | 2.41 | 1.02 | 1.78 | 1.37 | 2 | 1.44 | 0.209 | -0.119 | 1.1 | -0.359 | 1.96 | -0.439 | 1.13 |
| TCACACAGGTGAAGGTAACTCAGGTACGCAGTCG | 0.851 | 2.02 | -0.228 | 1 | -0.466 | 1.32 | 1.14 | 1.81 | 2.94 | 2.66 | 2.55 | 1.69 | 0.51 | -0.435 | -0.0155 | 0.559 | -0.0288 | 0.898 | 0.414 | 1.15 |
| ACTCGGAGGAGAAAGGTCAGAGCTACGCCAGTGA | 2.6 | 3.16 | 0.746 | 2.72 | -0.215 | 3.8 | 3.76 | 4.3 | 2.61 | 4.29 | 0.262 | 1.73 | -0.454 | -0.291 | 2.29 | 3.09 | 0.0761 | 3.7 | 1.26 | 3.93 |
| CCTCGGAGGAGAACAGGAGGTCAGAGCTGCCAGA | 1.12 | 1.8 | 1.57 | 1.43 | -0.244 | 1.87 | 0.262 | 0.0579 | -0.552 | -0.216 | -0.418 | 0.248 | -1.26 | -1.78 | 1.58 | 1.87 | 0.761 | 2.19 | 0.495 | 1.95 |
